# GAA glycogen mod: inhibitors or activators of human alpha-glucosidase glycogen cleavage | P10253 | Potency, µM (doses to about 76.4 µM), for inactives: top-dose activity change, negative = inhibition, most hits filed as inhibitors | recombinant GAA, glycogen substrate, Amplex Red glucose oxidase fluorescence | actives 0.38% (n = 300,000);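 also: potency is read from the fitted curve at half-maximal effect; 0% = full enzyme reaction and -100% = no-enzyme basal signal; the screen sought inhibitors and activators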
#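 Recombinant human alpha-glucosidase (4 nM final) hydrolysed bovine liver glycogen (30 ug) for 40 min at 37 C in pH 5.0 citrate/phosphate with 0.01% Tween-20. Released glucose detected by glucose oxidase/Amplex Red, Ex 573/Em 610 nm. Compounds up to 77 uM; AC50 from Hill fits.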
# aGal spleen mod: alpha-galactosidase A (human) modulation. Potency, µM (doses to about 80 µM), inactives show at the highest dose activity change, negative = inhibition, actives largely listed as inhibitors. actives 0.008% (n = 240,000). P06280. human spleen homogenate, 4MU-alpha-Gal fluorescence, 40 min;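 also: potency is read from the fitted curve at half-maximal effect; 0% = enzyme with vehicle and -100% = no enzyme basal signal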
# Target sequence (P06280 32-429 limits assumed): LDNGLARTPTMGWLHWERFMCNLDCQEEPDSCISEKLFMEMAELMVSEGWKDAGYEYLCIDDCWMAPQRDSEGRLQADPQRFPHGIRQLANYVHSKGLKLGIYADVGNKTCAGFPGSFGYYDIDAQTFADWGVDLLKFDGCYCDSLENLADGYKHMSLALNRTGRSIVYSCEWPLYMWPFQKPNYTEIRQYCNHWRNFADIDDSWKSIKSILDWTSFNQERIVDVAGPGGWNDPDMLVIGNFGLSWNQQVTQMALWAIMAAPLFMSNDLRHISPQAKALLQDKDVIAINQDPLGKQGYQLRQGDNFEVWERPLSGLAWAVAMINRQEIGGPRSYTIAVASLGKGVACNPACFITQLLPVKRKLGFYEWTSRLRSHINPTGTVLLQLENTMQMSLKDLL
#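 qHTS titration in buffer at pH 5.0. Alpha-galactosidase activity in spleen homogenate was measured via 4-methylumbelliferone release from 1 mM fluorogenic substrate after 40 min at 37C and a pH 10 stop. AC50 came from Hill fits of control-normalized data.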
# aGlu spleen mod: inhibitors or activators of human alpha-glucosidase in spleen homogenate; human spleen homogenate, 4-MU-alpha-glucoside fluorescence; Potency, µM (titrated, usually from 79.9 µM), for the others: at the highest dose activity change, negative = inhibition, usual class: inhibitors; actives 0.006% (n = 240,000); AID 2112;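 also: potency is read from the fitted curve at half-maximal effect; 0% = enzyme with vehicle and -100% = no enzyme basal signal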
#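 Human spleen homogenate (1 ug) with 4-methylumbelliferyl-alpha-D-glucopyranoside (1 mM final) in 50 mM citrate/phosphate pH 5.0, 0.01% Tween-20; 40 min at 37 C. Stopped at pH 10; 4-MU fluorescence Ex 365/Em 440 nm; AC50 by Hill fit.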
# GLA inh pH 4.5: alpha-galactosidase A (human) inhibition, pH 4.5 | P06280 | purified enzyme, 4-MU-alpha-Gal fluorescence, pH 4.5 | activity change, negative = inhibition, % at 105 µM | 230,000 tested, under 10 active;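 also: 0% = full activity with enzyme and -100% = basal without enzyme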
# N370S GC mod: N370S glucocerebrosidase modulation, Gaucher chaperone candidate | P04062 | N370S GC spleen homogenate, 4MU-glucoside fluorescence | Potency, µM (titrated, usually from 59.4 µM), for inactives: at the highest dose activity change, negative = inhibition, most hits filed as inhibitors | actives 0.092% (n = 330,000) | AID 2101;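 also: potency is read from the fitted curve at half-maximal effect; 0% = full enzyme activity and -100% = no enzyme basal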
# GAA inh: alpha-glucosidase (human) inhibition | Potency, µM (titrated, usually from 76.9 µM), for inactives: at the top dose activity change, negative = inhibition, hits mostly inhibitors | actives 0.005% (n = 200,000) | purified human GAA, 4-MU-alpha-glucoside fluorescence;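 also: potency is read from the fitted curve at half-maximal effect; plate controls were uninhibited enzyme wells for no effect and no-enzyme background for full effect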
#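 Fluorescence at Ex 365/Em 440 nm from 4-methylumbelliferone reported enzyme activity after 20 min at room temperature. Reactions used 4 nM enzyme and 400 uM substrate at pH 5.0; curves fitted with the Hill equation.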
# An asterisk follows results filed as active; ? = inconclusive; . = not tested or not shown; [ ] = dose if it differs, or a comment. A selection: hits, their analogues and other compounds. The true share with any hit is near 0.43%. Calls follow the shape of the dose curve; as a rule, active = well fitted curve in the direction sought with a large enough effect; inconclusive = small, poorly fitted or top-dose-only effect, or another doubt; inactive = no such curve, though single readings can be large; an effect the other way counts as inactive or inconclusive.
SMILES,GAA glycogen mod,aGal spleen mod,aGlu spleen mod,GLA inh pH 4.5,N370S GC mod,GAA inh
CC(=O)N(c1ccc(Cl)cc1)c1cn(C(C)=O)c2ccccc12,-7%,0%,9%,-8,18µM*,2%
C=CCNC(=S)Nc1ccc(N(C)C)cc1,3.1µM*,-2%,-2%,-7,1%,-5%
O=C1c2ccccc2C(=O)N1OCc1cccc(Cl)c1,6%,4%,-4%,12,3%,-6%
COc1ccc(NC(=S)NNC(=O)c2cccnc2)cc1OC,4µM*,7%,-6%,2,-10%,-7%
O=C(Cn1c(=O)n(Cc2ccccc2)c(=O)c2sc3ccccc3c21)Nc1ccccc1,7.9µM*,.,.,.,.,.
CO[C@@H]1CC[C@@]2(C)[C@@H](CC[C@@]3(C)[C@H]2CC=C2[C@H]4CC(C)(C)[C@H](O)[C@@H](OC(C)=O)[C@]4(CO)[C@H](O)C[C@]23C)[C@@]1(C)CO (tested in a mixture with another compound),.,-6%[29.1 µM],7%[29.1 µM],2,-26%[21.6 µM],.
CCc1ccc2nc3n[nH]c(N)c3cc2c1,18µM*,-8%,-3%,7,-1%,1%
COc1ccc(Cl)cc1NC(=O)c1cc2nc(-c3ccc(C)cc3)cc(C(F)(F)F)n2n1,10%[76.3 µM],.,.,.,.,.
Cc1ccc(/C=N/Nc2nc3ccccc3[nH]2)s1,28µM*,5%,2%,-7,-21%,-6%
COc1cccc([C@H]2Oc3ccc(OC)cc3/C(=N\OC[C@@H](O)[C@@H]3O[C@@H]4OC(C)(C)O[C@@H]4[C@H]3O)[C@@H]2O)c1,.,1%[17.5 µM],-3%[17.4 µM],.,-1%[12.8 µM],.
COc1cc(CNc2ccc3[nH]c(=O)[nH]c3c2)ccc1OCc1ccccc1F,5.6µM*,.,.,.,-4%,.
COc1cc(OC)c(C2Nc3cccc4cccc(c34)N2)c(OC)c1,?,.,.,.,-8%,.
Oc1ccc(/C=N/Nc2ccccc2)cc1,?,-2%,1%,11,-2%,8%
COc1ccc(NC(=O)CSc2ccc(-c3cccs3)nn2)cc1,-10%[76.3 µM],.,.,.,.,.
COc1cccc(Nc2nc(-c3cccs3)nc3ccccc23)c1,7%,-4%,1%,3,13µM*,-3%
Cc1c(NC(=O)c2ccc(-c3ccc(F)cc3)o2)cccc1-c1nc2ncccc2o1,-3%[76.3 µM],.,.,.,.,.
Cc1ccc(S(=O)(=O)NNc2nc3ccccc3nc2C(F)(F)F)cc1,28µM*,14%,9%,1,8%,-11%
Cc1ccc2c(CNCc3cccs3)c(C(=O)O)n(Cc3ccc(F)cc3)c2c1,-11%[76.3 µM],.,.,.,.,.
CCCCc1nc2c(c3c1C[C@H](C)OC3)CN(S(=O)(=O)c1ccc(C)cc1)CC2,.,-14%[17.5 µM],-10%[17.4 µM],6,-3%[12.8 µM],.
CCN(C/C=C/C#CC(C)(C)C)Cc1cccc(OCc2cc(-c3ccsc3)cs2)c1,.,0%,-11%,.,-11%,.
COc1ccc(O)c(/C=N/c2sc(C)c(C)c2C#N)c1,14µM*,-3%,-8%,8,4%,-8%
CCOC(=O)c1ccc(Nc2nc3nonc3nc2Nc2cccc(C)c2C)cc1,-18%[76.3 µM],.,.,.,.,.
C=C1C[C@]23C[C@@]1(O)CC[C@H]2[C@@]12C=C[C@H](O)C(C)(C(=O)O1)[C@H]2[C@@H]3CC(=O)O,.,-2%,-3%,-2,-8%,.
CCCCc1nc2c(c3c1C[C@H](C)OC3)CN(C(=O)c1cccnc1)CC2,.,-9%[17.5 µM],4%[17.4 µM],4,-7%[12.8 µM],.
CC(=O)c1ccc(N2CCN(C(=O)CCC(=O)c3cccs3)CC2)cc1,6%,10%,0%,1,4%,1%
CCOc1cc(CNCCO)cc(Br)c1OCc1ccc(Cl)cc1Cl,-4%,-4%,-9%,-3,10µM*,-15%
CN1CCc2c(sc3c2C(=O)NC(c2ccc(C(C)(C)C)cc2)N3)C1 (configuration not stated),16%[76.3 µM],.,.,.,.,.
